Compound activity from PubChem BioAssay.
SRC3 TRFRET art = counter-screen for PPARgamma SRC-3 recruitment agonists: TR-FRET artefact | PPARgamma/SRC-3 format; hits give high values | TR-FRET ratio at 8 µM | actives 0.39% (n = 99,000); in the data active = TR-FRET ratio above about 2000
SRC2 TRFRET art = flags TR-FRET format artefacts in PPARgamma SRC-2 recruitment agonist screen; TR-FRET artefact counter-screen; hits give high values; TR-FRET ratio at 8 µM; actives 0.4% (n = 200,000); AID 1049; in the data active = TR-FRET ratio above about 2000
SRC1 TRFRET art = flags TR-FRET format artefacts in PPARgamma SRC-1 recruitment agonist screen; TR-FRET detection artefact counter-screen, emission ratio; hits give high values; actives 0.34% (n = 99,000); TR-FRET ratio at 8 µM; in the data active = TR-FRET ratio above about 2300
PPARg SRC-2 ag = agonists of SRC-2 recruitment by human PPARgamma. P37231. PPARgamma LBD-SRC-2 recruitment, biochemical. activation, % at 8 µM. actives 0.34% (n = 200,000)
Target sequence (P37231 whole entry, looked up, the tested form may be a part): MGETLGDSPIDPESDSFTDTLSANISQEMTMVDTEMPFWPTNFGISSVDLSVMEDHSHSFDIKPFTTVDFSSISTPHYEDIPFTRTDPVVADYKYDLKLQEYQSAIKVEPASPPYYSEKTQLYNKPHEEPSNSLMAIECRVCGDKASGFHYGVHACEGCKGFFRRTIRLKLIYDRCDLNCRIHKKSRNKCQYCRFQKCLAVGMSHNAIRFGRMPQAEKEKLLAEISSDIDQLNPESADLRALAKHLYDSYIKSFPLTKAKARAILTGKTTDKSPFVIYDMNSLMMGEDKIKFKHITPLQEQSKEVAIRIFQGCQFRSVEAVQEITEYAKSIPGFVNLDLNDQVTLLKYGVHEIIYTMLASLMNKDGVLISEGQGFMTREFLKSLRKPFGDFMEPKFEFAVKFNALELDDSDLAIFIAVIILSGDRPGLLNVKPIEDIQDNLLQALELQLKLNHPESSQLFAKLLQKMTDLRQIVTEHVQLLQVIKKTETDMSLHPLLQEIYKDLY
PPARg SRC1 recr = promotes SRC-1 coactivator recruitment by human PPARgamma | PPARgamma-SRC-1 coactivator recruitment biochemical assay | activation, % at 8 µM | actives 0.41% (n = 200,000) | AID 631; in the data active = activation above about 19%
PPARg SRC3 recr = PPARgamma-driven SRC-3 recruitment agonism; AID 731; P37231; biochemical PPARgamma/SRC-3 coactivator recruitment assay; activation, % at 8 µM; actives 0.26% (n = 200,000); in the data active = activation above about 23%
PPARg SRC2 ag = human PPARgamma SRC-2 recruitment agonism, confirmation | shares compounds with PPARg SRC3 recr | AID 1297 | biochemical SRC-2 recruitment by PPARgamma | activation, % at 8 µM | actives 52% (n = 790)
PPARg SRC1 conf = human PPARgamma SRC-1 recruitment agonism, confirmation; shares compounds with PPARg SRC3 recr; PPARgamma–SRC-1 coactivator recruitment biochemical assay; activation, % at 8 µM; actives 43% (n = 790); in the data active = activation above about 20%
PPARg SRC3 conf = confirmation of agonists of SRC-3 recruitment by human PPARgamma; shares compounds with PPARg SRC3 recr; biochemical PPARgamma-SRC-3 coactivator recruitment, agonist mode; activation, % at 8 µM; actives 29% (n = 790); AID 1301; in the data active = activation above about 24%
Hits are given with their value; . = inactive; / = no result given. An excerpt weighted towards active compounds, which were near 0.9% of everything screened. Cut-off read from the data, not from the text of the source, unless noted: active = activation above about 22%; inactive = the rest.

SMILES | SRC3 TRFRET art | SRC2 TRFRET art | SRC1 TRFRET art | PPARg SRC-2 ag | PPARg SRC1 recr | PPARg SRC3 recr | PPARg SRC2 ag | PPARg SRC1 conf | PPARg SRC3 conf
C#CCn1c(=NC(=O)CN2C(=O)CCC2=O)sc2cc(S(N)(=O)=O)ccc21 | . | . | . | . | . | . | / | / | /
C/C(=N\NC(=O)c1ccc(O)cc1)c1ccc2c(c1)Nc1ccccc1S2 | . | . | . | 27 | . | . | . | . | .
CCN(C(=O)COC(=O)CNC(=O)c1ccc(C)s1)c1ccccc1 | . | . | . | . | . | . | / | / | /
Cc1nc(-c2ccc(NC(=O)c3ccccc3C)cc2)cs1 | . | . | . | . | . | . | / | / | /
COc1ccc(N=Cc2sc(O)c3ccccc23)cc1 | / | . | / | 28.1 | 22.3 | 26.3 | . | . | .
CC(C)(C)NC(=O)CN(C(=O)CN1C(=O)C(=O)c2ccccc21)C(C)(C)C | . | . | . | . | . | . | / | / | /
O=C(O)CC(NC(=O)Cc1ccc(Cl)cc1)c1ccco1 (stereo unspecified) | . | . | . | . | . | . | / | / | /
CCn1c(=O)cc(SCC(=O)Nc2cccnc2)c2ccccc21 | / | 2082 | / | 45 | 19 | 27 | 31 | 20 | .
COc1ccc(NC(=O)CSc2c3c(nc4cc(Cl)ccc24)CCCC3)cc1OC | . | . | . | . | . | . | / | / | /
Brc1ccc(-c2nn3c(-c4ccco4)nnc3s2)o1 | / | 3538 | / | 98.8 | 75.3 | 115.3 | 75.8 | 52.3 | 52.7
CC(=O)Oc1c(-c2ccco2)oc2ccccc2c1=O | . | . | . | . | . | . | / | / | /
COCCCNc1oc(-c2cccs2)nc1S(=O)(=O)c1ccc(C)cc1 | . | . | . | . | . | 33 | . | . | .
O=C(Cc1c[nH]c2ccccc12)NCc1ccccc1F | . | . | . | . | . | . | / | / | /
N/C(=N\OC(=O)COc1ccc(Br)cc1Cl)c1ccccn1 | . | . | . | . | . | . | / | / | /
COc1ccc2cc3[n+](cc2c1OC)CCc1cc2c(cc1-3)OCO2 | . | . | . | 24.7 | . | . | . | . | .
Cc1[nH]c(=O)[nH]c(=O)c1S(=O)(=O)N(CC(C)C)CC(C)C | . | . | . | . | . | . | / | / | /
O=C(CN1C(=O)c2ccccc2S1(=O)=O)Nc1ccccc1 | / | . | / | . | . | . | / | / | /
CC(=O)c1sc(Nc2ccc(C)cc2)nc1C | . | . | . | . | . | . | / | / | /
Cc1cccc(Nc2nn3c(=O)c4ccccc4nc3s2)c1 | / | . | / | . | 31.3 | 37.1 | 27.4 | . | .
O=C(c1cc(COc2ccc(F)cc2Cl)on1)N1CCC(OCc2cccnc2)CC1 | . | . | . | . | . | . | / | / | /
CCC(/C=C1\Sc2ccc(OC)cc2N1CCO)=C\c1sc2ccc(OC)cc2[n+]1CCO | . | . | . | . | 23.1 | . | . | . | .
O=c1oc2cc(O)c(Cl)cc2c2ccccc12 | 4295 | 4246 | 3291 | 101.5 | 59.1 | 54.4 | 54.7 | 34.3 | 39.1
Cc1cc2nc(-c3ccc(SCc4ccccc4C#N)nc3)[nH]c2cc1C | / | 2284 | / | 58.5 | 35.6 | 45.7 | 31.6 | 20.4 | .
O=C(Nc1nc(=O)c2ccccc2s1)c1ccc(Cl)cc1 | / | . | / | . | 20.2 | . | . | . | .
Cc1cc(C2C(C#N)=C(N)SC(N)=C2C#N)c(C)s1 | / | . | / | 25.2 | . | . | . | . | .
SMILES | SRC3 TRFRET art | SRC2 TRFRET art | SRC1 TRFRET art | PPARg SRC-2 ag | PPARg SRC1 recr | PPARg SRC3 recr | PPARg SRC2 ag | PPARg SRC1 conf | PPARg SRC3 conf
O=C(Cc1cccs1)NCCSc1c(-c2ccc(Cl)cc2)[nH]c2ccccc12 | 7221 | 5424 | 3752 | . | 28.4 | 54.3 | 25.7 | 31.8 | 40.8
CC(=O)c1sc(NC(=O)C2COc3ccccc3O2)nc1C (stereo unspecified) | / | 2016 | / | 27.2 | 20.3 | 28.3 | 24.4 | . | .
COc1cccc(NC(=O)C(c2ccccc2)N2CCNC(=O)C2)c1 (stereo unspecified) | . | . | . | . | . | . | / | / | /
CC(=O)c1sc(NC(=O)CCCOc2ccc(Cl)cc2)nc1C | 2343 | 2055 | . | 27 | 22 | . | . | . | .
CCCCNC(=O)COC(=O)CCC(=O)c1ccc(Cl)cc1 | . | . | . | . | . | . | / | / | /
O=C(Nc1ccc(Cl)cc1)Nc1ccc(S(=O)(=O)Nc2ncccn2)cc1 | . | . | . | . | . | . | / | / | /
c1csc(-c2csc(-c3cccs3)n2)c1 | / | . | / | . | . | . | / | / | /
COc1ccc(-n2c(O)c(C=Nc3ccccc3)c3ccccc3c2=O)cc1 | . | . | . | . | . | . | / | / | /
CC(C)(C)C(=O)Nc1cc(S(=O)(=O)N2CCCCC2)ccc1N1CCCCC1 | . | . | . | . | . | . | / | / | /
Cc1ccc(C(=O)C2=C(O)C(=O)N(CCCn3ccnc3)C2c2ccc(OC(C)C)cc2)o1 (stereo unspecified) | / | 2124 | / | 28.2 | . | 25.9 | . | . | .
COC(=O)c1sc(-c2ccccc2)cc1NC(=O)C1CC1 | 2499 | 2243 | 2544 | 30.2 | 32.6 | . | 32.0 | 21.1 | .
Cn1c(-c2sc3cc(C(F)(F)F)cnc3c2-c2cccs2)n[nH]c1=S | 2332 | 2200 | 2475 | 29.9 | . | . | 46.1 | 41.5 | 29.4
Cc1cc(NC(=O)CN2C(=O)NC(C)(c3ccc(Cl)cc3)C2=O)no1 (stereo unspecified) | . | . | . | . | . | . | / | / | /
COc1ccc(CC(=O)Nc2ccc(-c3nc4cc(C)ccc4o3)c(O)c2)cc1OC | / | . | / | . | 43.2 | . | 40.9 | 28.1 | 24.7
Cc1ccc(S(=O)(=O)N(c2nc(NC(C)C)nc(NC(C)C)n2)n2cnnc2)cc1 | . | . | . | 23.7 | . | . | . | . | .
CC(C)Sc1oc(-c2ccco2)nc1S(=O)(=O)c1ccccc1 | / | 2119 | / | 46.2 | 18.7 | 27.7 | 55.0 | 46.1 | 34.8
Oc1ccc(N=Cc2ccc(-c3cccs3)s2)cc1 | / | . | / | 26 | 37 | . | 53 | 46 | 30
CCS(=O)(=O)Nc1ccc(-c2nnc(SCC(=O)c3ccc(NC(C)=O)c(OC)c3)o2)cc1 | / | . | / | . | 30.8 | 56.8 | . | . | .
CC1(C)Nc2ccc(O)cc2-c2c1ssc2=S | / | . | / | 24.6 | . | 27.5 | . | . | .
C/C(CCC(C)C)=N\NC(=S)Nc1cc(S(=O)(=O)N2CCOCC2)ccc1N1CCOCC1 | . | . | . | . | . | . | / | / | /
COc1cc(OC)c(C(=O)OC(C)C(=O)Nc2cccc(C(F)(F)F)c2)cc1OC (stereo unspecified) | . | . | . | . | . | . | / | / | /
CN(c1nc(-c2ccc(Br)cc2)cs1)C1CCS(=O)(=O)C1 (stereo unspecified) | . | . | . | . | . | . | / | / | /
S=c1[nH]nc(-c2ccccn2)n1/N=C/c1ccc(-c2ccccc2Br)o1 | 4805 | 4475 | 5322 | 129.3 | 69.1 | 69.2 | 82.1 | 60.3 | 52.8
O=C(COC(=O)CNS(=O)(=O)c1ccc2ccccc2c1)Nc1ccccc1Sc1ccccc1 | . | . | . | . | . | . | / | / | /
COc1ccc(/C=C/CN2CCCC(CO)(Cc3cccc(Cl)c3)C2)cc1 (stereo unspecified) | . | . | . | . | . | . | / | / | /
